Test results reported in PubChem BioAssay (NCATS).
Results filed as inconclusive are left out. A call without a number means that no potency is given here. Calls of active or inactive are those of the source. Unless noted, the call rests on the fitted dose curve.

test system: not listed separately; assay: Validation screen for inhibitors of Lassa infection (AID 463096); details: Lassa virus infection, cell-based; series mostly up to 46.1 µM

| SMILES | Potency |
| --- | --- |
| CC(=O)CCCCn1c(=O)c2c(ncn2C)n(C)c1=O | inactive |
| O=NN(CCCl)C(=O)NCCCl | inactive |
| C[C@](N)(Cc1ccc(O)c(O)c1)C(=O)O | inactive |
| COc1cc2c(c(OC)c1OC)-c1ccc(OC)c(=O)cc1[C@@H](NC(C)=O)CC2 | inactive |
| COc1cc2nc(N3CCN(C(=O)C4COc5ccccc5O4)CC3)nc(N)c2cc1OC (stereo unspecified) | inactive |
| CCCN(CCC)CCc1cccc2c1CC(=O)N2 | inactive |
| COc1ccccc1OCC(O)CN1CCN(CC(=O)Nc2c(C)cccc2C)CC1 (stereo unspecified) | inactive |
| CCN(CC)CCOC(=O)C1(C2CCCCC2)CCCCC1 | inactive |
| CC(=O)N[C@@H](CS)C(=O)O | inactive |
| CC(COc1ccccc1)N(CCCl)Cc1ccccc1 (stereo unspecified) | inactive |
| Oc1ccc(C2CNCCc3c2cc(O)c(O)c3Cl)cc1 (stereo unspecified) | inactive |
| O=C1CCC(N2C(=O)c3ccccc3C2=O)C(=O)N1 (stereo unspecified) | inactive |
| CNC1(C)C2CCC(C2)C1(C)C (stereo unspecified) | inactive |
| CC[N+](C)(C)c1cccc(O)c1 | inactive |
| COC(=O)C1=C(C)NC(C)=C(C(=O)OCCN(C)Cc2ccccc2)C1c1cccc([N+](=O)[O-])c1 (stereo unspecified) | inactive |
| CC1=C(/C=C/C(C)=C/C=C/C(C)=C/C(=O)Nc2ccc(O)cc2)C(C)(C)CCC1 | inactive |
| CN(C)CCOC(C)(c1ccccc1)c1ccccn1 (stereo unspecified) | inactive |
| O=c1[nH]cc(F)c(=O)[nH]1 | inactive |
| CC(C)NCC(O)c1ccc(O)c(O)c1 (stereo unspecified) | inactive |
| CCC1(c2ccccc2)C(=O)NCNC1=O | inactive |
| CCOC(=O)c1ncn2c1CN(C)C(=O)c1cc(F)ccc1-2 | inactive |
| NNCCc1ccccc1 | inactive |
| NC(=O)OCC(COC(N)=O)c1ccccc1 | inactive |
| CC(C)C(=O)Nc1ccc([N+](=O)[O-])c(C(F)(F)F)c1 | inactive |
| N[C@@H]1CONC1=O | inactive |
| Cc1cnc(C(=O)NCCc2ccc(S(=O)(=O)NC(=O)NC3CCCCC3)cc2)cn1 | inactive |
| CN(C)CC[C@@H](c1ccc(Br)cc1)c1ccccn1 | inactive |
| Clc1ccc(C(c2ccccc2Cl)C(Cl)Cl)cc1 (stereo unspecified) | inactive |
| CC(C)NCC(O)COc1ccc(CCOCC2CC2)cc1 (stereo unspecified) | inactive |

test system: not listed separately; assay: Quantitative high throughput screen for delayed death inhibitors of the malarial parasite plastid, 96 hour incubation (AID 488745; active means well fitted curve in the direction sought with a large enough effect; an effect the other way counts as inactive or inconclusive; further: potency means the concentration at half of the fitted maximal effect; nearly all actives have a fitted effect of over 70% in size); details: Plasmodium falciparum growth; series mostly up to 28.7 µM
Outline: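 P. falciparum carrying an integrated firefly luciferase reporter, grown in erythrocytes (2% hematocrit, 0.1% parasitemia final) in RPMI 1640/0.5% Albumax, was exposed to compound for 96 h (two generations) at 37 C, 5% CO2. Luminescence decrease indicated growth inhibition.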

| SMILES | Potency |
| --- | --- |
| CC[N+](C)(C)c1cccc(O)c1 | 0.0059 µM (active) |
| O=c1[nH]cc(F)c(=O)[nH]1 | 9.28 µM (active) |
| OCCN1CCN(CCCN2c3ccccc3Sc3ccc(C(F)(F)F)cc32)CC1 | 3.29 µM (active) |

molecular target: Flap endonuclease 1 (Homo sapiens) (UniProt P39748); assay: qHTS Validation Assay for the Inhibitors of Human Flap endonuclease 1 (FEN1) (AID 488816; active means well fitted curve in the direction sought with a large enough effect; an effect the other way counts as inactive or inconclusive); details: FEN1 nuclease activity, fluorogenic DNA substrate; series mostly up to 57.1 µM
Outline: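 Readings taken at 0 and 15 min after starting the reaction with 50 nM (final) substrate supplied the signal. Compounds had first sat with 10 nM FEN1 reagent for 15 min at room temperature. Values come from Hill-equation concentration-response fits.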

Chain of Flap endonuclease 1 (Homo sapiens) (P39748 whole entry, looked up): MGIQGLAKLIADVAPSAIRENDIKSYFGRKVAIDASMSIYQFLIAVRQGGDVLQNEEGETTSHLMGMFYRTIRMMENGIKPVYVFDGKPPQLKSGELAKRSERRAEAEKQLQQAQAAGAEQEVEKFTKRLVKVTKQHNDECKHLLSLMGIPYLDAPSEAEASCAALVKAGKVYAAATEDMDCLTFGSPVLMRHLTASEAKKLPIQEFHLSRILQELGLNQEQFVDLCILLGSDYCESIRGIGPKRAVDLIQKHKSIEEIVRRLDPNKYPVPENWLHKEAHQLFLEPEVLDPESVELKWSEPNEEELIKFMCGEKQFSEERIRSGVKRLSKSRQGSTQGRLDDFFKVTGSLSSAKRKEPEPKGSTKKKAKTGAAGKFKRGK

| SMILES | Potency |
| --- | --- |
| CCC1C(=O)OCC1Cc1cncn1C (stereo unspecified) | inactive |
| COc1cc2c(c(OC)c1OC)-c1ccc(OC)c(=O)cc1[C@@H](NC(C)=O)CC2 | inactive |
| CC(COc1ccccc1)N(CCCl)Cc1ccccc1 (stereo unspecified) | inactive |
| O=c1[nH]cc(F)c(=O)[nH]1 | inactive |
| CCOC(=O)c1ncn2c1CN(C)C(=O)c1cc(F)ccc1-2 | inactive |

molecular target: M-phase phosphoprotein 8 (Homo sapiens) (UniProt Q99549); assay: qHTS Validation Assay for Inhibitors for MPP8 Chromodomain Interactions with Methylated Histone Tails (AID 488949; active means well fitted curve in the direction sought with a large enough effect; an effect the other way counts as inactive or inconclusive;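 further: 50 nM MPP8 with 50 nM peptide preformed then compounds added for 30 min; AlphaScreen signal from MPP8 chromodomain bound to biotinylated H3K9me3 peptide; top concentration of the series differs between compounds; nearly all actives have a fitted effect of over 55% in size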); details: AlphaScreen MPP8 binding to H3K9me3 peptide; series mostly up to 57.1 µM
Outline: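 50 nM MPP8 + 50 nM b-H3K9me3 peptide, PBS pH 7.4/0.01% Tween-20, 30 min RT; + cpd 30 min RT; + AlphaScreen donor/Ni-chelate acceptor beads 10 ug/mL final, 30 min dark; luminescence read.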

Chain of M-phase phosphoprotein 8 (Homo sapiens) (Q99549 whole entry, looked up): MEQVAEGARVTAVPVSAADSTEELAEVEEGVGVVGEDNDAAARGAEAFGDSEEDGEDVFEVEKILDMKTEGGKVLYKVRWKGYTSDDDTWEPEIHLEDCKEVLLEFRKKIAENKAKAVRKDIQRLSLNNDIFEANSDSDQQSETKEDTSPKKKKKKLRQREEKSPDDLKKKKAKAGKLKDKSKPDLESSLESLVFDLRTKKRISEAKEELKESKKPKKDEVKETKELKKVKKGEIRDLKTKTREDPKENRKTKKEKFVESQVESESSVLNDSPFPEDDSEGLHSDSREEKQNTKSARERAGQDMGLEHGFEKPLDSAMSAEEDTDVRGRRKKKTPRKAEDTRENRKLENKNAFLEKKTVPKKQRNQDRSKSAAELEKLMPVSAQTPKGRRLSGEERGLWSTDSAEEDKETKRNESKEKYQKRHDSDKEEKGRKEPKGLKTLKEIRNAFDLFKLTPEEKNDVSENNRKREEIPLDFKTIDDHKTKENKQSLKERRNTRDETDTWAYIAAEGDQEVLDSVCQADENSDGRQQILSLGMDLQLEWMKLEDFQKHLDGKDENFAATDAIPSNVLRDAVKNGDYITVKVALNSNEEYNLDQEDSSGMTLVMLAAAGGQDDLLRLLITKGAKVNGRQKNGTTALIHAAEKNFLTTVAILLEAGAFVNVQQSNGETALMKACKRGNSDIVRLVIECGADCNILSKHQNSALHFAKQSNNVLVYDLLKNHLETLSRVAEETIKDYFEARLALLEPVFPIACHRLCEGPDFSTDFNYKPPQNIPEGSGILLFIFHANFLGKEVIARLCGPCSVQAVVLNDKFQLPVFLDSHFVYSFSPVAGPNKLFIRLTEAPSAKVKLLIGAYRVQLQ

| SMILES | Potency |
| --- | --- |
| CCC1C(=O)OCC1Cc1cncn1C (stereo unspecified) | inactive |
| CC(COc1ccccc1)N(CCCl)Cc1ccccc1 (stereo unspecified) | inactive |
| CN(C)CCC=C1c2ccccc2CCc2ccccc21 | inactive |
| CC(C)C(=O)Nc1ccc([N+](=O)[O-])c(C(F)(F)F)c1 | inactive |
